# Compound activity (PubChem)
# HttQ103 aggreg: mutant huntingtin aggregation inhibition. PC12 HttQ103-GFP aggregates, Acumen cytometry, 40 h. Potency, µM (series often up to 46.1 µM), without a hit: at the highest dose activity change, negative = inhibition, usual class: inhibitors. 220,000 compounds, 1.1% hits. AID 1688; further: on the % scale 0 is the no-effect control and ±100 the full control effect; nearly all actives have a fitted effect of over 60% in size
#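 Huntingtin Q103 exon 1–GFP aggregates in induced PC12 cells (100 nM tebufenozide) were quantified by cytometry from lysates, with compounds dosed in titration.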
# HTT ATP protect: Huntington cell model cytoprotection by ATP luminescence | PC12 HTT-Q103 induced, cytoprotection, ATP luminescence, 40 h | Potency, µM (top dose mostly 56.4 µM), without a hit: cytoprotection (ATP increase), actives largely listed as activators | 230,000 compounds, 0.14% hits; further: % of control where 0% means no effect; nearly all actives have a fitted effect of over 45% in size
#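 Rat PC12, Q103 Htt exon1-GFP fusion, ecdysone promoter; tebufenozide inducer 100 nM final; compound titration; qHTS, 1500 cells/well; ATPlite luminescent read.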
# ERK EGF inh: blocks ERK signaling stimulated by EGF. HEK293-V1b, EGF-stimulated phospho-ERK AlphaScreen. Potency, µM (top dose mostly 11.5 µM), inactives show at the highest dose activity change, negative = inhibition, actives largely listed as inhibitors. 130,000 compounds, 0.41% hits. AID 1454;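 further: plate controls were stimulated vehicle wells for no effect and unstimulated vehicle basal for full effect; nearly all actives have a fitted effect of over 55% in size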
#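 HEK293 cells stably expressing V1b receptor, serum-reduced (1% FBS) overnight, got compound for 30 min at 37C, then 25 nM EGF for 5 min. Lysate phospho-ERK read by AlphaScreen SureFire; AC50 from Hill fits.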
# Numbers without * were called inactive; ? = inconclusive; · = no result shown; [ ] = dose if it differs, or a comment. The list is not random: actives were taken first. Their share in the collection is about 1.4%. The call rests on the fitted dose curve; in most records, active means well fitted curve in the direction sought with a large enough effect; inconclusive means small, poorly fitted or top-dose-only effect, or another doubt; inactive means no such curve, though single readings can be large; an effect the other way counts as inactive or inconclusive. Potency means the concentration at half of the fitted maximal effect.
SMILES,HttQ103 aggreg,HTT ATP protect,ERK EGF inh
O=C(O)c1ccc2cc(-c3ccc(O)c(C45CC6CC(CC(C6)C4)C5)c3)ccc2c1,·,-16%,25µM*
Cc1[nH]n(-c2ccccc2)c(=O)c1N=O,0.63µM*,·,-8%
CCOC(=O)c1c(C)cc(O)c(C=O)c1O,·,-61%,3%
CN(C)c1ccc(C2N([C@H](C#N)c3ccc(N(C)C)cc3)CCCN2[C@@H](C#N)c2ccc(N(C)C)cc2)cc1 (some centres not stated),·,-7%[10 µM],·
CCOC(=O)c1cnc2sc3c(n2c1=O)CCCC3,8.9µM*,-12%[10 µM],·
CCN1C(=O)C2C(C1=O)N1C(c3ccccc3)C3C(=O)N(CC)C(=O)C3N1C2c1ccccc1 (configuration not stated),5%,0%,·
C=CCC(C)(O)c1cccs1 (configuration not stated),·,-10%,-5%
O=C(c1ccc(Cl)cc1)c1coc2ccc(O)cc12,0.63µM*,-40%,·
O=C1/C(=C/c2cccnc2)CC/C1=C\c1cccnc1,32%,14%,-6%
CC(=O)NC(c1cccs1)c1cc([N+](=O)[O-])c2cccnc2c1O (configuration not stated),3.2µM*,-56%[10 µM],1%
COc1cccc(-n2nnnc2S(C)(=O)=O)c1,2.5µM*,-120%,·
O=C(Nc1ccc2c(c1)OCO2)Nc1ccc2c(c1)OCO2,·,·,-2%
COc1ccc(O)c(/C=N/NC(=O)c2ccc(CSc3nc(C)cc(C)n3)cc2)c1,5.6µM*,-10%[10 µM],-4%
CN(/N=C/c1ccc([N+](=O)[O-])o1)c1ccccc1,-4%,-11%,25µM*
COCCn1c(CN(C)Cc2ccccc2)nc2c1c(=O)n(C)c(=O)n2C,-26%,-14%,·
NC1=NC(=O)/C(=C/c2ccsc2)S1,-21%,-13%,0%
Cc1ccc(C(=O)CC2(O)C(=O)N(Cc3ccccc3)c3ccccc32)o1 (configuration not stated),-15%,-17%[0.074 µM],·
CC(C)NC(=O)N1CCC2(CC1)CCN(S(C)(=O)=O)CC2,·,-24%,-3%
O=C(O)c1ccc(CNCc2ccccc2)cc1,·,-7%[10 µM],·
Cc1ccc(-c2c3c(nc4sc(C(N)=O)c(N)c24)CCCC3)o1,-16%,·,3%
CC(=O)OC1CC[C@@]2(C)C3=CC(=O)[C@]4(C)C(CC5OC6(OCC(C)CC6Br)C(C)C54)C3CC[C@H]2C1 (some centres not stated),·,·,13%
COc1cccc(N=Nc2c(N)[nH]n3c(=O)cc(-c4ccccc4)nc23)c1,10µM*,-77%,·
C=C[C@](C)(O)CCC1C(=C)CC(O)C2C(C)(C)CCCC12C (some centres not stated),·,·,15%
CCOC(=O)CC(=O)CSc1nc(C)nc2c1oc1ccccc12,1.1µM*,-6%,·
Cc1ccc(C(=O)N/N=C\c2ccc(-c3ccc(Cl)c(Cl)c3)o2)cn1,-11%[9.22 µM],-32%[10 µM],18µM*
SMILES,HttQ103 aggreg,HTT ATP protect,ERK EGF inh
COc1ccc(-n2nc([N+](=O)[O-])c(=NCCC3=CCCCC3)n2O)cc1,5%[9.22 µM],-126%,28µM*
O=C(Oc1ccc(Br)cc1)c1cncc(Br)c1,2%[9.22 µM],13%,·
c1ccc(CNc2ncnc3c2cnn3Cc2ccccc2)cc1,22µM*,-33%[10 µM],8%
CCOc1ccc(NC(=S)N2CCCN(Cc3cc(C)ccc3C)C2)cc1,28µM*,-46%,14%
O=C(CCl)N(c1ccccc1)c1ccccc1,10µM*,-187%,2%
NNC(=O)c1cncc(Br)c1,0%[9.22 µM],-3%[10 µM],-1%[57.5 µM]
COc1ccc(-n2c(=O)cnc3cnc(OC)nc32)cc1,·,-70%,·
COc1ccc(/C=N/Nc2nnc(-c3ncc[nH]3)c3ccccc23)cc1,?,-42%,·
COc1ccc(N/N=C(/N=Nc2nc(C)cc(=O)[nH]2)c2ccccc2)cc1,?,-81%[10 µM],·
CCOC(=O)c1sc2nc(NC(=O)C(C)(C)C)sc2c1C,35µM*,-78%,·
C=CC(C1=CC(=O)C(OC)=CC1=O)c1ccc(O)cc1 (configuration not stated),·,-12%,5%
COc1ccc(Nc2ncnc3sc(-c4ccccc4)cc23)cc1,?,-21%,·
C/C(CCN1CCc2nc(-c3ccccc3)c(-c3ccccc3)cc2C1)=N\OC[C@@H](O)COCc1ccco1,·,-12%[10 µM],·
O=C(CCCn1cnc([N+](=O)[O-])n1)Nc1cc(Cl)ccc1O,17%,-7%,-4%
CCNc1nc(NC(C)C)nc(N(C#N)Cc2ccccc2)n1,9%,2%[10 µM],·
Cc1cc2nc3[nH]c4c(Cl)cc(Cl)cc4c3nc2cc1C,·,2%[10 µM],·
Fc1ccc(Nc2nc(-c3ccoc3)nc3ccccc23)cc1,·,-40%,·
CC1=NN(c2ccccc2)C(=O)/C1=C\C=C1/N(C)c2ccccc2C1(C)C,?,-11%[10 µM],13µM*
CCOc1nc(Nc2ccc(OC)cc2)nc(OCC)n1,-11%,-17%,·
COc1ccc2c(c1)-c1c(ssc1=S)C(C)(C)N2C(=O)CSC1=NCCS1,11µM*,31%[10 µM],·
CCN1C(=O)C2C(C1=O)N1C(c3cccs3)C3C(=O)N(CC)C(=O)C3N1C2c1cccs1 (configuration not stated),28µM*,-2%,·
Cc1cc(NC(=O)c2cccnc2)ccc1NC(=O)c1ccco1,-3%,8%,·
Cc1nc2sc3c(c2c(=O)[nH]1)CCCC3,8%[9.22 µM],-1%[10 µM],-3%[57.5 µM]
CN(Cc1nc(-c2cccnc2)no1)S(=O)(=O)c1ccc2ccccc2c1,-13%,9%,·
CN(C)C(=O)c1ccc(-c2nc(NCc3cccnc3)c3ccccc3n2)cc1,·,-13%,22%
SMILES,HttQ103 aggreg,HTT ATP protect,ERK EGF inh
Cc1sc2ncnc(N/N=C/c3cccc(O)c3)c2c1C,27%,-13%[10 µM],15%
Cc1nn(Cc2ccc(Cl)cc2Cl)c(C)c1NC(=O)CCl,3.5µM*,-5%[10 µM],3%
N#Cc1c(NC(=O)c2ccccc2)sc2c1CCCCC2,12%,-20%[10 µM],3%
COc1ccc(OC)c(C2OCCC=CC2C)c1 (configuration not stated),·,0%[10 µM],·
O=c1c(-c2ccc(F)cc2)nc2cncnc2n1Cc1ccc(F)cc1,·,-33%,·
CN(C)CCCN(C(=O)CCc1ccccc1)c1nc2c(F)cccc2s1,19%,2%[10 µM],11%
Clc1ccc(Cn2ncc3c(NCc4ccco4)ncnc32)c(Cl)c1,?,10%[0.074 µM],·
CN(C1=C(N2CCOCC2)C(=O)c2ccccc2C1=O)c1ccccc1,-25%,-22%[10 µM],11µM*
Cc1cc(C)n(-c2nc(Nc3ccccc3C)nc(-n3nc(C)cc3C)n2)n1,-24%,-16%,·
CC1(C)CCC[C@@](C)([C@H]2CC[C@]3(C)[C@@H]2[C@H](O)C[C@@H]2[C@@]4(C)CC[C@H](O)C(C)(C)[C@@H]4[C@@H](O)C[C@]23C)O1,·,-48%,·
C[C@@]12CC[C@H]3[C@H](CC=C4C[C@@H](O)CC[C@@]43C)[C@@H]1CC[C@@H]2N(CCO)CCO,·,-2%[10 µM],·
